# According to PubChem BioAssay AID2315 (National Center for Advancing Translational Sciences (NCATS), 2010):
# Hit rate of the full screen: of about 290,000 compounds, about 27,000 (9.3%) were called active. The entries come from a sample that favours actives as a whole. Values without a mark were called inactive. Cut-off read from the data, not from the text of the source: active = inhibition mostly above about 28% (no sharp cut-off); inactive = mostly below about 43%.
# Experiment: A qHTS for Small Molecule Inhibitors of Shiga Toxin; note: 0% is about no effect
# Details: Vero cells, Shiga toxin protein synthesis inhibition reporter; at 38.7 µM, active compounds read high
row,SMILES,inhibition
1,O=C(CCS(=O)(=O)c1ccccc1)Nc1nc2c(s1)CCCC2,20.4%
2,CCOC(=O)c1c(C)[nH]c(C2=NNC(=NC(C)COC)SC2)c1C (centres undefined),75.1% (active)
3,CSc1ncccc1C(=O)OCC(=O)N1CCOCC1,-2.04%
4,CCCC(=O)N1CCC(CCC(=O)NC2CC2)CC1,14.8%
5,O=C(Nc1nnc(-c2ccccc2)o1)c1cc(-c2cccs2)nc2ccccc12,-9.05%
6,CC1CCCC(NC(=O)CN2CCN(Cc3ccc(Cl)cc3)C2=O)C1C (centres undefined),-12.5%
7,CCOC(=O)c1c(C)nc(-c2ccccc2)nc1NC(=O)C(C)C,38.3% (active)
8,Cc1cc(C)c(C#N)c(Nc2cccc(Br)c2)n1,-8.95%
9,CCCOc1ccc(/C=N/NC(=O)C2CC2)c(OCCC)c1,-6.76%
10,Cc1cccc(C)c1NC(=O)COC(=O)c1ccccc1O,-4.8%
11,CCN(C(=O)CSc1nnc2ccccn12)C1CCS(=O)(=O)C1 (centres undefined),-8.56%
12,COc1ccc(C(=O)Nc2ccccc2C(=O)NCc2ccco2)cc1,55.1% (active)
13,Cc1ccc(N(CC(=O)NCC2CCCO2)C(=O)CNS(=O)(=O)c2ccc(Cl)cc2)cc1 (centres undefined),-7.51%
14,COC(=O)c1c(NC(=O)COc2ccc(Cl)cc2Cl)sc2c1CC(C)(C)NC2(C)C,-5.3%
15,COc1ccc2cc(C(=O)NCC3CCCO3)[nH]c2c1 (centres undefined),81.7% (active)
16,Cc1occc(=O)c1OCc1c(Cl)cccc1Cl,-6.59%
17,CC(=O)c1cc(C#N)c(SCC(=O)Nc2nccs2)nc1C,65% (active)
18,Cn1c(=O)c(=O)n(C)c2cc(S(=O)(=O)CCC(=O)N3CCCCC3)ccc21,-4.02%
19,CCn1c2ccccc2c2cc(NC(=O)CNC)ccc21,-4.7%
20,C/C=C(/C)C(=O)O[C@@H]1c2cc3c(c4c2[C@@]2(CO4)C(=O)C(OC)=C(OC)C=C2C[C@@H](C)[C@H]1C)OCO3,-12.4%
21,Cc1noc(C)c1-c1ccc2ncnc(NCc3ccc4[nH]ccc4c3)c2c1,70.1% (active)
22,O=C(NCc1ccncc1)C1CCCN(S(=O)(=O)c2ccc(Br)cc2)C1 (centres undefined),-9.96%
23,Cc1ccccc1-c1nnn(CC(=O)c2ccc(S(=O)(=O)N3CCCC3)cc2)n1,-5.14%
24,CC(=O)Nc1ccc(S(=O)(=O)NCC2CCC(C(=O)NCCc3ccccc3)CC2)cc1 (centres undefined),3.01%
25,CC(CO)NCC12CC3CC(CC(C3)C1)C2 (centres undefined),2.32%

row,SMILES,inhibition
1,COC(=O)CN1C(=O)C(C)(C)Oc2ccc(C(=O)Nc3cccc(OC)c3)cc21,-0.621%
2,COc1cc(OC)cc(C(=O)NCCSCc2ccc(Cl)cc2)c1,-9.78%
3,CCN1C(=S)N[C@@H](c2cccc(C(F)(F)F)c2)C(C(=O)OC)=C1C,-10.1%
4,COC(=O)c1ccc(/C=N\n2c(C)nnc2C)cc1,8.68%
5,Cc1nc2nc(SCC(=O)Nc3cccc(F)c3)[nH]c2cc1Br,6.55%
6,COc1cc(NC(=O)CCS(=O)(=O)c2ccc3c(c2)oc(=O)n3C)cc(OC)c1,15.8%
7,Cc1ccc(N=C2NC(=O)c3cccc([N+](=O)[O-])c32)cc1,98.8% (active)
8,Cn1nc(-c2ccccc2)c2cc([N+](=O)[O-])ccc21,-6.77%
9,CCc1nc2ccc(C(=O)N3CCN(c4cccc(Cl)c4)CC3)cc2nc1CC,-14%
10,C/C(=N\NC(=O)c1ccc(C)cc1)C1C(=O)c2ccccc2C1=O,40.4% (active)
11,COc1ccc(NC(=O)c2cccc3c2C(=O)N(CC2CCCO2)C3)cc1OC (centres undefined),3.68%
12,COC(=O)Cn1cc(C(=O)c2cccs2)c2ccccc21,2.14%
13,COCC1CCN(C(=O)C2CCC(=O)N(Cc3cccc(C(F)(F)F)c3)C2)CC1 (centres undefined),38.4% (active)
14,CN(C)C(=O)c1ccc(NC(=O)c2ccccc2-c2ccccc2)cc1,-11.5%
15,CC1CCN(C(=O)c2ccc(CSc3ccc(Cl)cc3)cc2)CC1,0.865%
16,Cc1cc(Nc2ccc(C(=O)N3CCCCC3)cc2)c2cccc(C)c2n1,-5.1%
17,O=C(Nc1ccccc1)OCc1cc(-c2ccc(Cl)cc2)on1,-25%
18,CCOC(=O)c1sc(NC(=O)c2sc(C)nc2C)nc1C,30.3%
19,Cc1ccc(NC(=O)c2oc(=O)c3ccccc3c2-c2ccccc2)c(C)c1,-10.4%
20,O=C(NCc1ccccc1)c1ccc(S(=O)(=O)Nc2cccc(C(F)(F)F)c2)cc1,-3.31%
21,COCCNC(=S)c1ccc(OC)cc1,13%
22,COc1cc(OC)cc(C(=O)NCCCn2ccnc2)c1,13.8%
23,O=C(CC1N=C2c3ccccc3N=C(SCc3ccccc3Cl)N2C1=O)NCc1ccco1 (centres undefined),38.1% (active)
24,Cc1cc(-c2nnc(SCC(=O)Nc3ccc(F)cc3)n2N)n[nH]1,12.4%
